This assay concerns the target Glucose transporter (Leishmania mexicana) (UniProt O61059). As to the kind of experiment: ST_JUDE_LEISH: Cytotoxicity at 2uM final concentration against transgenic Leishmania Mexicana promastigotes LmGT2 that are glucose transport deficient and complemented with the L. Mexicana glucose transporter 2. Activity is measured by DNA content using SYBR green in vitro. The class given is functional.
With `O=C(N/N=C/c1nc2ccccc2[nH]1)c1cccc([N+](=O)[O-])c1`, the inhibition (commonly the relative decrease from the control value, in per cent) worked out at 0.25%.

`COc1ccccc1-c1sccc1C(=O)NC1(c2cc(Cl)cc(Cl)c2)CCCC1`: the inhibition came out at 4.85%.

With `CN(C)c1nc2cc(-n3cnc4cc(-c5ccc(Cl)cc5)sc4c3=O)ccc2n1CCCN1CCCCC1`, the inhibition was determined as 5.06%.

In the case of `CCCC(=O)Nc1ccc(Cl)c(NC(=O)COc2cc(C)ccc2C(C)C)c1`, the inhibition turned out to be 8.05%.

For the molecule `CCCCC(NCC)c1ccc(OCCOc2ccc(C(CCCC)NCC)cc2)cc1` (stereo not given), the inhibition was found to be 106%.

For `Cc1nc2c(Nc3nc(-c4ccncc4)cs3)ncnc2n1-c1ccccc1Cl`, the inhibition was determined as 13.4%.

On to `O=C(/C=C/c1ccc(Cl)c(Cl)c1)NCCCCCN1CCCC(C(=O)Nc2ccc(Cl)c(Cl)c2)C1` (stereo not given), for which the inhibition is -0.96%.

For `CN(C)CCNC(=O)c1ccc2c(c1)ncn2-c1cc(OCc2ccccc2C(F)(F)F)c(C(N)=O)s1.CN(C)CCNC(=O)c1ccc2ncn(-c3cc(OCc4ccccc4C(F)(F)F)c(C(N)=O)s3)c2c1`, the inhibition amounted to 1.86%.

Consider `CCCOc1ccc(-c2nonc2NC(=O)c2cccc(OC)c2)cc1OCCC`, for which the inhibition was 10.5%.

Consider `N=C(NCCc1c[nH]c2ccccc12)NCc1ccccc1Cl`, for which the inhibition is -1.16%.

In the case of `CC(=O)Oc1c(Cl)c(C)nc(C)c1-c1ccc(Oc2ccc(OC(F)(F)F)cc2)cc1`, the inhibition was 2.42%.

As to `O=C(Nc1cccc(-c2nn3ccccc3c2-c2ccnc(Nc3ccc(C(=O)N4CCOCC4)cc3)n2)c1)c1c(F)cccc1F`, the inhibition is 2.78%.

As for `Cc1nc(O)c2c(ccc3ccc(CN(C)c4ccc(C(=O)N[C@@H](CCC(=O)O)C(=O)O)cc4)cc32)n1`, the inhibition was -1.57%.

In the case of `Cc1cc(C(F)(F)F)n2nc(C(=O)N(Cc3cncn3Cc3ccccc3F)CC3CC3)cc2n1`, the inhibition was -0.18%.

As for `Clc1ccccc1/C=C/c1cncnc1Nc1ccc2[nH]c(Cc3ccccc3)nc2c1`, the inhibition came to 1.23%.

As to `CN(Cc1cccc(O)c1)C1CCN(c2cc(NC(=O)c3cccc(F)c3)ccn2)CC1`, the inhibition was 1.33%.

On to `Nc1nc(N)c2c(ccc3nn(Cc4ccccc4)cc32)n1`, for which the inhibition was -0.15%.

Regarding `CCCCNC(=O)[C@H](CC1CCCCC1)NC(=O)c1ccc(O)c(-c2cccc(C(F)(F)F)c2)c1`, the inhibition was determined as 3.61%.

`O=C(Nc1ccc(C(F)(F)F)cc1)c1ccc(NCCCN2CCCCCC2)c([N+](=O)[O-])c1`: the inhibition stood at 6.28%.

Turning to `O=C(NCc1ccco1)c1ccc(CN2CCN(C(c3ccccc3)c3ccccc3)CC2)cc1`, the inhibition stood at 4.79%.

With `CCc1c(C)nc(-n2nc(C)cc2NC(=O)CCc2ccccc2)[nH]c1=O`, the inhibition was determined as 2.86%.

On to `Cc1[nH]cnc1CSCCNC(=N)NCCCCCCCCNC(=N)NCCSCc1nc[nH]c1C`, for which the inhibition is -0.05%.

Turning to `COc1ccc(NC(=O)c2ccc(-c3cccc(OCc4ccccc4)c3)cc2)cc1N1CCN(C)CC1`, the inhibition was -0.95%.

Regarding `CNC(=O)C(C)N(c1ccc(Cl)cc1)c1nc(C(C)(C)C)cs1` (stereo not given), the inhibition came to 3.15%.

Turning to `O=C(CCc1ccccc1)N[C@H](Cc1c[nH]c2ccccc12)C(=O)N1CCC(NCc2ccc3c(c2)Cc2ccccc2-3)CC1`, the inhibition was 7.1%.

Regarding `COc1ccc(NC(=O)[C@H](Cc2ccccc2)Nc2nc(NCCN3CCCC3)ncc2C)cc1`, the inhibition was 3.02%.

For the molecule `COc1ccc(CC(C)CON2C(N)=NC(N)=NC2(C)C)cc1` (stereo not given), the inhibition is 4.04%.

For the molecule `CC(C)(C)NCCN(Cc1ccc(-c2ccc(C(F)(F)F)cc2)cc1)C(=O)Cn1c(CCc2cccc(F)c2F)nc(=O)c2ccccc21`, the inhibition stood at 1.15%.

With `Cc1cc([N+](=O)[O-])ccc1N1CCN(CCCCNC(=O)c2ccc(NC(=O)c3ccc(Cl)cc3)cc2)CC1`, the inhibition was 4.35%.

As to `CC(C)OC(=O)c1cccnc1SCC(=O)Nc1ccc(C(F)(F)F)cc1Cl`, the inhibition came to 3.79%.

In the case of `Clc1cc(Cl)cc(Nc2ccnc(Nc3cc(Cl)cc(Cl)c3)n2)c1`, the inhibition came out at 2.57%.

In the case of `CN(C)CC1CCCN1Cc1ccccc1-c1cnn(C)c(=O)c1Oc1ccc(F)cc1` (stereo not given), the inhibition was 4.45%.

Consider `Cc1cccc2nc(-c3cccc(-c4cccc(CNCc5ccc(S(C)(=O)=O)cc5)c4)c3)[nH]c12`, for which the inhibition is -0.24%.

Regarding `COc1ccc(-c2nc(NC(=O)Cc3coc4cc(OC)ccc34)sc2C)cc1`, the inhibition was -0.72%.

`CS(=O)(=O)CCNCc1cccc(-c2cc3c(Nc4ccc(OCc5ccccc5)cc4)ncnc3cn2)c1`: the inhibition was 6.71%.

As for `CC(C)n1cc(CN2CCCC(C(=O)Nc3cccc(-c4cc5ccccc5[nH]4)c3)C2)cn1` (stereo not given), the inhibition is -0.59%.

For the molecule `Nc1nc(N)c2c(ccc3c2cnn3S(=O)(=O)N2CCCC2)n1`, the inhibition was -2.01%.

Regarding `Cc1ccc(NC(=O)c2cnc(N3CCN(c4ccncc4)CC3)c(Cl)c2)cc1`, the inhibition was determined as 17.1%.

On to `C[C@H](Cc1ccc(OCCCCCCOc2ccc(C[C@@H](C)NC(=O)[C@H](O)c3cccc(Cl)c3)cc2)cc1)NC[C@H](O)c1cccc(Cl)c1`, for which the inhibition came to 4.7%.

With `Cn1nc(-c2cccc(CNC3CCc4ccccc43)c2)c2cnc(NCCCN3CCCC3)nc21` (stereo not given), the inhibition is 25.9%.

These data come from ChEMBL document CHEMBL3433997, “St. Jude Leishmania screening dataset” (2016).
